Source: PubChem BioAssay
KCNQ2 block = inhibitors of rat KCNQ2 potassium channel | CHO-K1 KCNQ2, FluxOR thallium flux, 20 min; active compounds read low | O88943 | AID 2156 | B-score at 10 µM | 1.1% of 310,000 active;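 active = fluorescence ratio B-score at most minus 3 library SDs, with starting brightness B-score within 2 library SDs, cut at about -5.5 in these data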
Target sequence (O88943 whole entry, looked up): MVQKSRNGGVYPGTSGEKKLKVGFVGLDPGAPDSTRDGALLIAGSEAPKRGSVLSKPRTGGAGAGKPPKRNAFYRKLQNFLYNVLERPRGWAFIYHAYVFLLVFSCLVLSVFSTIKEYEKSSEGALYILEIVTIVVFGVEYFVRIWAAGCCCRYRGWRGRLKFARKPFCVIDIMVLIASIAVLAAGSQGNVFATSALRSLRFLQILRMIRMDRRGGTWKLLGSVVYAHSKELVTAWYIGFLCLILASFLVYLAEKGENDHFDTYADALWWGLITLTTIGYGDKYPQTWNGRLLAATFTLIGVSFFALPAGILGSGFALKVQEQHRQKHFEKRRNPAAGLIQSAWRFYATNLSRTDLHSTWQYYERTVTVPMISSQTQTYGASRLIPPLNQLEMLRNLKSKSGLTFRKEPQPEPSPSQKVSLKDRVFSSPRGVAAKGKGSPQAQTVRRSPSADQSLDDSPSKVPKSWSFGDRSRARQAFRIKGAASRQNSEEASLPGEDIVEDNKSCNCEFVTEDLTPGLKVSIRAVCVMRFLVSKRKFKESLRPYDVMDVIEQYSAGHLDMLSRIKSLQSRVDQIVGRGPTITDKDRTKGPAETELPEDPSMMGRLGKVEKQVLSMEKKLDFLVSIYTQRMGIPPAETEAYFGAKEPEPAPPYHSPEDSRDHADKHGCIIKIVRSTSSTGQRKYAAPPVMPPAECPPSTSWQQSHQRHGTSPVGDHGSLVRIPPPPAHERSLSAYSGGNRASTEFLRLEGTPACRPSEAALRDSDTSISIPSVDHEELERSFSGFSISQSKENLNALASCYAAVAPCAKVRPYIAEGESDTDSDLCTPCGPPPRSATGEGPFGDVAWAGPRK
KCNQ2 pot = potentiators of rat KCNQ2 potassium channel; O88943; CHO-K1 KCNQ2, FluxOR thallium flux fluorescence; active compounds read high; B-score at 10 µM; 0.54% of 310,000 active; AID 2239;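 active = fluorescence ratio B-score at least 3 SD of library B-scores, with initial fluorescence B-score within 3 of them, cut at about 5.3 in these data; same plate scores as AID 2156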;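 note: B-score of peak minus minimum over baseline fluorescence ratio after K+ and Tl+ stimulus; positive B-score means potentiation of KCNQ2 with more thallium influx and brighter signal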
Kir21 conf inh = confirmation of mouse Kir2.1 potassium channel inhibitors; shares compounds with KCNQ2 pot; Kir2.1-expressing cells, FluxOR thallium flux fluorescence; active compounds read low; Tl flux remaining, % of negative control (active compounds read low), % at 10 µM; 41% of 2,300 active; AID 2032;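 active = Primary-screen hit whose thallium flux fell at least 3 control SD below untreated wells in both duplicates, with normal baseline fluorescence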;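 note: 0% = blank wells without stimulus and 100% = stimulated no-compound controls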
HEK293 ctr = alters thallium flux in parental HEK293 cells, Kir2.1 counter-screen; 19% of 2,300 active; FluxOR thallium flux fluorescence; 0% = unstimulated blank wells; shares compounds with KCNQ2 pot; FluxOR signal as % of negative control (100 = no effect), % at 10 µM;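 active = dye signal at least 3 control SD above or below untreated wells in both duplicates, raw fluorescence within 3, either direction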;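 note: percent is based on the flux ratio of peak minus minimum fluorescence over baseline F0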
CHO-K1 Tl ctr = parental CHO-K1 activity in KCNQ2 potentiator counter-screen | activity increase over 3SD of controls, % at 10 µM | shares compounds with KCNQ2 pot | parental CHO-K1 cells, FluxOR thallium flux fluorescence; zero = vehicle mean+3SD, 100% = vehicle-minus-blank window | 43% of 1,200 active;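 active = signal rise of at least 3 SD above the untreated control mean, in both duplicate wells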;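 note: counter screen of KCNQ2 potentiator hits so any rise reflects channel-independent effects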
KCNQ1 sel pot = selectivity of KCNQ2 potentiators: effect on human KCNQ1. shares compounds with KCNQ2 pot. CHO KCNQ1 stable, FluxOR thallium flux fluorescence; beyond 3SD, as % of vehicle-control signal. activation over 3SD threshold, % at 10 µM. 28% of 1,200 active. AID 2283;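 active = fluorescence ratio rise of at least 3 SD of vehicle wells above their mean, in both replicate wells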;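 note: 0% = vehicle mean plus 3 SD and 100% = vehicle minus unstimulated blank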
KCNQ2 pot conf = rat KCNQ2 channel potentiator confirmation | potentiation, less the hit threshold, % at 10 µM | shares compounds with KCNQ2 pot | AID 2287 | CHO-KCNQ2 cells, FluxOR thallium flux fluorescence | 68% of 1,200 active;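 active = fluorescence ratio rising 3 SD or more over the vehicle control mean in both replicates, plus primary screen hit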;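 note: peak minus minimum thallium fluorescence divided by baseline after K/Tl stimulus; 0% = vehicle mean plus 3 SD and 100% = vehicle minus unstimulated blank difference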
Kir2-1 sel = selectivity of KCNQ2 potentiators: effect on mouse Kir2.1. shares compounds with KCNQ2 pot. HEK293 Kir2.1, FluxOR thallium flux fluorescence. activity over 3SD threshold, % at 10 µM. 2% of 1,200 active;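 active = fluorescence ratio rise of at least 3 SD above the vehicle-control mean, seen in both replicates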;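 note: 0% = vehicle mean plus 3 SD and 100% = vehicle minus no-stimulus blank window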
KCNQ2 W236L pot = KCNQ2 potentiators acting on retigabine-insensitive rat KCNQ2 W236L mutant. AID 2558. current increase over 3SD of negative controls (%), active compounds read high, % at 25 µM. 10% of 940 active. shares compounds with KCNQ2 pot. CHO KCNQ2-W236L, automated patch clamp current;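 active = current increase at least 3 SD of the untreated controls above them in both duplicate recordings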
Starred values were filed as active, the others as inactive; i = inactive; · = not tested or not shown. Most compounds without a hit are left out; they make up all but 1.6% or so of the library.

SMILES | KCNQ2 block | KCNQ2 pot | Kir21 conf inh | HEK293 ctr | others
O=C(Nc1cccc2ccccc12)NC(Cc1ccccc1)C(=O)O (stereo not drawn) | i | 0.95 | · | ·
CCN(CC)CCOC(=O)CCc1cccc2ccccc12 | i | 2.08 | · | ·
O=C(NC1CCCCC1)C(c1ccccc1)N(C(=O)c1csnn1)C1CC1 (stereo not drawn) | i | 0.07 | · | ·
O=C(Nc1sc2c(c1C(=O)O)CCC2)c1ccccc1 | i | 1.41 | · | ·
O=C(Nc1sc2c(c1C(=O)O)CCCC2)c1ccc(Cl)cc1 | i | 7.88* | i | i | CHO-K1 Tl ctr=-10.1;KCNQ1 sel pot=-21.2;KCNQ2 pot conf=-5.1;Kir2-1 sel=-29.9
Cc1ccc2cc(C=O)c(Cl)nc2c1 | i | 3.11 | · | ·
Cc1ccc(-c2csc(N=C(N)N)n2)c(C)c1 | i | · | 40.0%* | i
CON/C=N/C(=S)Nc1ncc(C(F)(F)F)cc1Cl | i | 12.2* | i | 217.5%* | CHO-K1 Tl ctr=-22.4;KCNQ1 sel pot=31.9*;KCNQ2 pot conf=17.9*;Kir2-1 sel=-20.7;KCNQ2 W236L pot=i
CN(Cc1ccc(F)cc1)C(=O)C(Cc1ccccc1)NC(=O)c1ccccc1 (stereo not drawn) | i | · | · | ·
Cc1ccc(C(=O)NCC2CCCO2)cc1S(=O)(=O)N1CCCCC1 (stereo not drawn) | i | 1.9 | · | ·
COc1ccccc1-n1c(SCc2cc(=O)oc3cc(O)ccc23)nc2ccccc2c1=O | i | · | · | ·
CCC(C)c1ccc(NC(=O)c2c([N+](=O)[O-])cnn2CC)cc1 (stereo not drawn) | i | · | · | ·
Cc1cccc(NC(=S)NC(=O)c2cc(-c3ccccc3)nc3ccccc23)c1 | i | 3.53 | · | ·
O=S(=O)(c1ccccc1F)N1CCCc2ccccc21 | i | 0.02 | 60.0%* | i
Cc1cc(OCC(=O)NNC(=S)NC(=O)c2ccc(Br)o2)ccc1Cl | i | 8.11* | i | i | CHO-K1 Tl ctr=90.4*;KCNQ1 sel pot=-3.2;KCNQ2 pot conf=-22.0;Kir2-1 sel=-40.0
COc1ccc(N2CC(C(=O)N3CCN(C(=O)c4ccco4)CC3)CC2=O)cc1 (stereo not drawn) | i | 1.39 | · | ·
N#Cc1c(-c2ccco2)nc(SCC(=O)Nc2cccc(Cl)c2)[nH]c1=O | i | 5.52* | i | i | CHO-K1 Tl ctr=-13.2;KCNQ1 sel pot=-7.1;KCNQ2 pot conf=7.4*;Kir2-1 sel=-29.8;KCNQ2 W236L pot=i
CC(C)C(=O)Nc1cccc(C(=O)Nc2nnc(C(C)C)s2)c1 | i | 0.06 | · | ·
CC1=CC(C)(C)NC(=S)N1c1ccc(C)c(C)c1 | i | 0.02 | · | ·
CC(C)Cc1ccc(/C(=N/O)C(=O)O)s1 | i | 7.08* | i | i | CHO-K1 Tl ctr=23.2*;KCNQ1 sel pot=-13.7;KCNQ2 pot conf=26.7*;Kir2-1 sel=-41.4;KCNQ2 W236L pot=i
COc1ccc(C(O)(CCC(C)C)C(CN2CCOCC2)c2ccc(Cl)cc2)cc1 (stereo not drawn) | i | 6.44* | i | i | CHO-K1 Tl ctr=-24.1;KCNQ1 sel pot=46.0*;KCNQ2 pot conf=-4.1;Kir2-1 sel=-30.1
CCN(CC)C(=O)COc1c(-c2ccco2)oc2ccccc2c1=O | i | 0.61 | · | ·
CCOC(=O)c1c(-c2ccc(C)o2)csc1NC(=S)NC(=O)N(C)C | i | 14.5* | i | 314.0%* | CHO-K1 Tl ctr=-10.2;KCNQ1 sel pot=-18.5;KCNQ2 pot conf=33.8*;Kir2-1 sel=-8.2;KCNQ2 W236L pot=58.9%*
CCN(CC)S(=O)(=O)c1ccc2c(c1)c(=O)c(C(=O)NCCc1ccc(OC)c(OC)c1)cn2C | i | · | · | ·
CC(C)CCN1CCN=C1Nc1ccccc1 | i | 1.72 | · | ·
SMILES | KCNQ2 block | KCNQ2 pot | Kir21 conf inh | HEK293 ctr | others
Cc1ccc(C(=O)Nc2ccccc2C(=O)N2CCCC(C)C2)cc1 (stereo not drawn) | i | 0.55 | · | ·
Cc1ccc(C)c(CN2C(=O)NC3(CCCCCC3)C2=O)c1 | i | 1.25 | · | ·
Cc1ccc(Cl)cc1NC(=O)C1C2CCC(O2)C1C(=O)O (stereo not drawn) | i | · | · | ·
CC(=O)N1c2ccc(S(=O)(=O)N3CCC(C(=O)NCc4ccccc4Cl)CC3)cc2CC1C (stereo not drawn) | i | · | · | ·
CN(CCOc1ccc(Br)cc1)CC(O)COc1ccc(C#N)cc1 (stereo not drawn) | i | · | · | ·
O=C(c1ccco1)N1CCN(C(=O)c2ccc(-c3cccc(C(F)(F)F)c3)o2)CC1 | i | 0.1 | · | ·
C=CCc1cccc(/C=N/NC(=O)CNc2cccc3ccccc23)c1O | i | 0.98 | · | ·
CCN(CC)S(=O)(=O)c1ccc(N2CCCC2)c(NC(=O)c2ccc(N3CCCC3=O)cc2)c1 | i | 0.67 | · | ·
O=C(NC(=S)N1CCCC(C(F)(F)F)C1)c1ccc(F)cc1 (stereo not drawn) | i | 4.26 | · | ·
CCCN=Cc1ccc(O)cc1 | i | 0.75 | · | ·
CN(C)c1ccc(C(=S)N2CCCC2)cc1Br | i | 1.26 | · | ·
Cc1cc2c(ncn2C(C)C)c(NS(=O)(=O)c2ccc(F)cc2)c1C | i | 5.28* | i | i | CHO-K1 Tl ctr=-14.9;KCNQ1 sel pot=9.7*;KCNQ2 pot conf=4.3*;Kir2-1 sel=-40.9;KCNQ2 W236L pot=i
CC1(C)Cc2c(sc3c2c(=O)n(-c2cccc(Cl)c2)c(=O)n3CC(N)=O)CO1 | i | · | · | ·
O=C(Cn1c(=O)[nH]c2ccccc2c1=O)Nc1ccc2c(c1)OCO2 | i | 0.02 | · | ·
Cc1ccc(NC(CC(=O)c2ccccc2)c2ccc(F)cc2)cc1 (stereo not drawn) | i | · | · | ·
O=C(COc1ccc(S(=O)(=O)N2CCCC2)cc1)NCc1ccccn1 | i | 1.92 | · | ·
Cc1c(C(=O)Nc2cccc(N(C)S(C)(=O)=O)c2)cccc1[N+](=O)[O-] | i | 1.71 | · | ·
COCCn1c(CN2CCN(C(c3ccccc3)c3ccccc3)CC2)nc2c1c(=O)n(C)c(=O)n2C | i | 5.9* | i | i | CHO-K1 Tl ctr=-2.8;KCNQ1 sel pot=-16.7;KCNQ2 pot conf=-16.6;Kir2-1 sel=-23.6
CCOC(=O)C(C(=O)OCC)C(C(=O)OCC)N1CCOCC1 (stereo not drawn) | i | 14.6* | · | · | CHO-K1 Tl ctr=-7.1;KCNQ1 sel pot=23.9*;KCNQ2 pot conf=35.0*;Kir2-1 sel=-56.0;KCNQ2 W236L pot=i
CC(NC(=O)Nc1ccc(Cl)cc1)C1CCCO1 (stereo not drawn) | i | · | · | ·
COc1ccc(C2C(C#N)=C3NC(=O)c4c(sc5c4CCCCC5)N3C3=C2C(=O)CC(C)(C)C3)cc1 (stereo not drawn) | i | 13.3* | i | i | CHO-K1 Tl ctr=69.9*;KCNQ1 sel pot=-4.4;KCNQ2 pot conf=15.2*;Kir2-1 sel=-23.0;KCNQ2 W236L pot=i
CCOC(=O)COc1nc(-c2ccco2)cc(-c2ccco2)c1C#N | i | · | · | ·
COc1ccc(C(=O)Nc2nnc(-c3ccc(F)cc3)s2)c(OC)c1 | i | 10.1* | i | i | CHO-K1 Tl ctr=-32.7;KCNQ1 sel pot=19.3*;KCNQ2 pot conf=-14.1;Kir2-1 sel=-37.5
S=C(Nc1ccccc1)Nc1ccc(OCc2ccc(Cl)cc2Cl)cc1 | i | · | · | ·
